# NPR1 antag – human Npr1 receptor antagonism; AID 1347048; HEK293 hNpr1 GloSensor cGMP, ANP-stimulated luminescence; Potency, µM (titrated, usually from 46.3 µM), inactives show at the top dose activity change, negative = inhibition, most hits filed as inhibitors; P16066; hit rate 1.6% among 76,000; calls by dose curve; further: nearly all actives have a fitted effect of over 60% in size
#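 Compound pre-incubated 30 min at room temperature on GloSensor-loaded HEK293 cells stably carrying hNpr1 and the pGS-40F cGMP biosensor. Stimulation uses hNppA at 0.1 nM final; luminescence is taken at baseline and 20 min post-agonist.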
# HEK293 tox – cytotoxic compounds in HEK 293 cells. hit rate 6.6% among 94,000. Potency, µM (titrated, usually from 115 µM), inactives show at the highest dose activity change, negative = cytotoxicity, most hits filed as inhibitors. AID 1345083. HEK 293 viability, ATP luminescence (CellTiter-Glo), 48-72 h; further: nearly all actives have a fitted effect of over 60% in size
#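 Read-out: CellTiter-Glo ATP luminescence. Cells: HEK 293, 250 cells/well. Exposure: 48 or 72 hr, 37 degree Celsius.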
# NIH3T3 tox – kills NIH 3T3 cells | hit rate 4.3% among 94,000 | Potency, µM (top dose mostly 96.7 µM), inactives show at the highest dose activity change, negative = cytotoxicity, hits mostly inhibitors | NIH 3T3 viability, CellTiter-Glo ATP luminescence, 48-72 h; further: nearly all actives have a fitted effect of over 55% in size
#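 Cytotoxicity was measured by CellTiter-Glo ATP luminescence after 48 or 72 h compound exposure at 37 °C. Mouse NIH 3T3 fibroblasts were seeded at 400 cells/well and dosed by 23 nL pin transfer.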
# Luciferase inh – blocks purified firefly luciferase enzyme activity | P08659 | purified P. pyralis luciferase, luminescence, biochemical | Potency, µM (top dose mostly 115 µM), hits mostly inhibitors | hit rate 2.5% among 76,000 | AID 1347043; further: nearly all actives have a fitted effect of over 65% in size
# Target sequence (P08659 whole entry, looked up): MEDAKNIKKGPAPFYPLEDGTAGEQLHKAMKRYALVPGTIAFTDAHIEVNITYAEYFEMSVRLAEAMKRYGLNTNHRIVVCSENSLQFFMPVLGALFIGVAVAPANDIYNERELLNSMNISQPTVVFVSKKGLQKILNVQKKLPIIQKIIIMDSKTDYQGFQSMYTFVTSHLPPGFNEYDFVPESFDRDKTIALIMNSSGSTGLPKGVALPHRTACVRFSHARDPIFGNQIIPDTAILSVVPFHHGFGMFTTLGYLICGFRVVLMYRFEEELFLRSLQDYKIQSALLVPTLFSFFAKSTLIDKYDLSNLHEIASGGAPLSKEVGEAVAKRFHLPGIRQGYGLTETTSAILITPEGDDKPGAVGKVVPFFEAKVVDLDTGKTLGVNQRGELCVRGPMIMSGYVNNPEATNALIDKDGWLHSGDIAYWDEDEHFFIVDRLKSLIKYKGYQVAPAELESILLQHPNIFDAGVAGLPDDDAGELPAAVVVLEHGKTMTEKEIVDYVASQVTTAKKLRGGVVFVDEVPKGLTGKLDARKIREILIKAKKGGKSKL
#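 Purified P. pyralis luciferase (10nM final) in 50mM Tris acetate pH 7.5, 10mM Mg acetate, 0.01% Tween-20, 0.05% BSA with 10uM D-luciferin and 10uM ATP. Compounds titrated qHTS. Luminescence imaged on CCD.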
# An asterisk follows results filed as active; i = inactive; ? = inconclusive; . = no result given; ! = not confirmed by another sample; [ ] = another dose, or the depositor's remark. Compounds with a hit are over-represented: about 11% of the library has one in this group of screens. Unless noted, the call rests on the fitted dose curve; in most records, active means well fitted curve in the direction sought with a large enough effect; inconclusive means small, poorly fitted or top-dose-only effect, or another doubt; inactive means no such curve, though single readings can be large; an effect the other way counts as inactive or inconclusive. On the % scale 0 is the no-effect control and ±100 the full control effect; potency means the concentration at half of the fitted maximal effect.
SMILES,NPR1 antag,HEK293 tox,NIH3T3 tox,Luciferase inh
O=C(c1ccccc1Cl)N1CCC(c2nn(-c3ccc(Cl)cc3)c(=O)[nH]2)CC1,14.0%,?,?,i
COc1ccc(CN2CCn3c(nn(-c4ccc(C(F)(F)F)cc4)c3=O)C2)cc1,.,-18.9%,-21.8%,.
CN(C)c1ccc(-c2ccnc(N[C@H]3CO[C@H]4[C@@H]3OC[C@@H]4NC(=O)NCc3ccccc3)n2)cc1,-12.3%,31.6µM*,22.4µM*,?
COCC(=O)NC1CCN(C(=O)c2ccc(-c3ccc(OC)nn3)cc2)C1 (configuration not stated),.,-30.0%,0.5%,.
CC(C)c1noc(C2Cc3ccccc3N2C(=O)NC2CCCC2)n1 (configuration not stated),8.3%,-23.2%,31.6µM*,i
CN1CCN(Cc2ccc(Nc3ncc(-c4cncnc4)c4c3OCC4)cc2)CC1,-1.6%[70.6 µM],?,?,i
COc1ccc(CN2Cc3cc(NC(=O)c4cc(OC)cc(OC)c4)ccc3OC(C)C2=O)cc1 (configuration not stated),-1.9%,20µM*,?,i
N#Cc1cccc(CN2CCOC[C@H]2c2ncc(-c3ccc(Cl)cc3)[nH]2)c1,?,?,100µM*,i
COc1cccc(CN2Cc3nc(Oc4ccccc4)ccc3OCC2=O)c1,-22.0%[70.6 µM],?,?,i
CCCN1CCCC2(Cc3ccccc3CN(C(C)=O)C2)C1 (configuration not stated),.,-27.1%[172 µM],-21.3%[138 µM],.
CC1=C[C@@H](CNC(=O)CN(C)C)[C@H](C(C)C)C[C@H]1Cc1nnc(-c2ccccc2F)o1,-0.6%[70.6 µM],?,31.6µM*,i
CC(=O)Nc1cccc(-c2ccc3c(n2)CN(Cc2ccccc2F)C(=O)CO3)c1,-11.8%[70.6 µM],?,?,i
COc1cccc(-c2ccc3ncn(-c4ccc(F)cc4F)c(=O)c3n2)c1,6.1%[70.6 µM],?,50.1µM*,?
O=C(Cn1ccn2nc(-c3ccc(F)cc3)c(CO)c2c1=O)Nc1ccc(Cl)cc1F,1.7%,-10.9%,-21.3%,i
COCC1CN(C2CCC2)CC12CCN(C(=O)CCCc1ccccc1)CC2 (configuration not stated),.,31.6µM*,?,.
CC1=C[C@@H](CNC(=O)c2ccco2)[C@H](C(C)C)C[C@H]1CC(=O)N(C)Cc1ccccc1,0.5%[70.6 µM],?,100µM*,i
COCC(=O)N1CCCN(CCc2ccccc2)c2ccccc21,-12.0%,35.5µM*,-29.1%,i
Cc1cc(-c2nccc3c(=O)cc(N4CCOCC4)oc23)ccn1,4.6%[70.6 µM],-21.4%[172 µM],31.6µM*,i
Cc1noc(C)c1-c1cc2cc(CN(C)C)oc2c(Nc2ccncn2)n1,-2.7%[70.6 µM],?,44.7µM*,i
COc1ccc(Cl)cc1-c1ccc2c(c1)C(=O)N1CC[C@H](NC(=O)c3cccs3)[C@H]1C(=O)N2,?,35.5µM*,?,i
CC(=O)Nc1ccc(C(=O)NC[C@@H]2C=C(C)[C@H](Cc3nnc(-c4ccccc4F)o3)C[C@H]2C(C)C)cc1,-4.0%,28.2µM*,?,i
CN(Cc1ccccc1C(F)(F)F)C(=O)Nc1ccc(Cl)cc1,-19.4%[70.6 µM],?,35.5µM*,i
CC(=O)N1CCC(N2CC[C@H](c3nc4ccccc4s3)C2)CC1,2.1%[70.6 µM],-10.7%[172 µM],i,?
CC(C)NC(=O)N1CCC(Oc2ccccc2-c2nc(-c3ccccc3)no2)C1 (configuration not stated),13.4%,?,?,?
Cc1ccc(-c2cc3c(=O)n(CCNC(=O)c4cc(C5CC5)[nH]n4)ccn3n2)c(C)c1,?,?,-25.6%,1.26µM*
SMILES,NPR1 antag,HEK293 tox,NIH3T3 tox,Luciferase inh
COc1ccc(C(CC(=O)NCCc2ccc(OC)c(OC)c2)c2c[nH]c3ccccc23)c(OC)c1 (configuration not stated),-17.4%,?,?,i
Cn1cc(CN2C[C@H](C(=O)Nc3ccc(F)cc3)C[C@H]2c2cccc(C(F)(F)F)c2)cn1,-9.7%,?,?,i
CCOC(=O)C1(Cc2ccccc2C(F)(F)F)CCN(C(C)Cc2cccc(C)n2)CC1 (configuration not stated),?,12.6µM*,28.2µM*,i
CN1Cc2c(cc(N3CCOCC3)nc2-c2cnn(C)c2)C1=O,7.6%[70.6 µM],?,25.1µM*,i
c1ccc(-c2nc3ccncc3[nH]2)nc1,8.2%[70.6 µM],44.7µM*!,?,i
COc1ccc([C@H]2C[C@@H](O)[C@@H](O)[C@@H]2NC(=O)c2nc3ccccc3s2)cc1,-26.0%[70.6 µM],?,-26.6%[138 µM],44.7µM*
O=C(c1ccco1)N1CCC(OC2CCN(Cc3ccccc3)CC2)CC1,5.6%,-4.1%,-11.4%,i
O=C(c1ccccc1)N1CCCN(c2cc(-c3ccc(Cl)cc3)[nH]n2)CC1,-17.6%,?,?,i
Cc1ccc(-c2noc(CCCC(=O)N3CCC(c4nc(C(=O)N5CCCC5)c(C)o4)CC3)n2)cc1,.,35.5µM*,?,.
O=C(Cc1ccc(N(Cc2ccccc2)C(=O)c2ccco2)cc1)NCCc1ccccc1,-5.6%,50.1µM*,?,i
CCOc1ccc(NC(=O)C2CCN(C(=O)c3nnn4c3COC(c3ccc(C)cc3)C4)CC2)cc1 (configuration not stated),-10.2%,3.1%,-0.4%,?
O=C(NCC1CC1)c1nc2c(o1)CCN(Cc1cccc(O)c1)CC2,4.3%[70.6 µM],?,100µM*,?
CC(=O)Nc1ccc(C2(C(=O)N(C)Cc3ccccc3)CCCCC2)cc1,2.1%,50.1µM*,?,i
COc1ccc(-c2cc(N3CCN(C(=O)c4cc5ccccc5[nH]4)CC3)n[nH]2)cc1,-27.6%,28.2µM*,20µM*,?
Cc1noc(C)c1S(=O)(=O)N1CCC2(CC1)N(c1ccccc1)C(=O)CS2=O (configuration not stated),.,i,i,.
Cc1ccc(NC(=O)Cn2c(-c3ccc(Cl)cc3)nc(C)c(CCO)c2=O)c(C)c1,3.5%,i,0.6%,i
CCOc1cc(=O)n2c(c1C(=O)Nc1ccc3c(c1)OCCO3)CCCCC2,-19.2%,-24.1%,-3.1%,39.8µM*
Cc1ccc(-c2c(C(=O)NCCc3ccccc3)nc3sccn23)cc1,.,44.7µM*,17.8µM*,.
COc1cccc(CNC(=O)c2cc(-c3ccc(F)cc3)nc3c2cnn3C)c1,.,28.2µM*,?,.
COc1ccc(C(=O)NCCC2CCN(C(=O)Nc3ccc(C)c(F)c3)CC2)cc1,-25.0%,-23.0%,?,3.55µM*
Cc1ccc(CN2C(=O)COC[C@H]2C(=O)Nc2ccccc2F)cc1,.,i,-12.1%,.
Cc1noc2c(N3CCOCC3)cc(-c3cccc(C(F)(F)F)c3)nc12,5.1%[70.6 µM],?,?,i
CNC(=O)c1ccc2c(c1)NC(C)(CNc1ccccc1)CO2 (configuration not stated),-4.0%[70.6 µM],?,-24.0%[138 µM],i

# Bioassay records as filed in PubChem.
